From PubChem BioAssay (NCATS)
Inconclusive results are not listed. Calls of active or inactive are those of the source. Calls follow the shape of the dose curve; as a rule, active = well fitted curve in the direction sought with a large enough effect; inconclusive = small, poorly fitted or top-dose-only effect, or another doubt; inactive = no such curve, though single readings can be large; an effect the other way counts as inactive or inconclusive.

Tests used:
[1] = biological target: Ubiquitin carboxyl-terminal hydrolase 1 (Homo sapiens) (UniProt O94782); test: Inhibitors of USP1/UAF1: Pilot qHTS (AID 504865);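 also: rhodamine fluorescence freed from ubiquitin-rhodamine substrate followed over time; top concentration of the series differs between compounds; % is scaled to controls: 0 for no effect and ±100 for the full control effect; nearly all actives have a fitted effect of over 35% in size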
Ubiquitin carboxyl-terminal hydrolase 1 (Homo sapiens), sequence (O94782 whole entry, looked up): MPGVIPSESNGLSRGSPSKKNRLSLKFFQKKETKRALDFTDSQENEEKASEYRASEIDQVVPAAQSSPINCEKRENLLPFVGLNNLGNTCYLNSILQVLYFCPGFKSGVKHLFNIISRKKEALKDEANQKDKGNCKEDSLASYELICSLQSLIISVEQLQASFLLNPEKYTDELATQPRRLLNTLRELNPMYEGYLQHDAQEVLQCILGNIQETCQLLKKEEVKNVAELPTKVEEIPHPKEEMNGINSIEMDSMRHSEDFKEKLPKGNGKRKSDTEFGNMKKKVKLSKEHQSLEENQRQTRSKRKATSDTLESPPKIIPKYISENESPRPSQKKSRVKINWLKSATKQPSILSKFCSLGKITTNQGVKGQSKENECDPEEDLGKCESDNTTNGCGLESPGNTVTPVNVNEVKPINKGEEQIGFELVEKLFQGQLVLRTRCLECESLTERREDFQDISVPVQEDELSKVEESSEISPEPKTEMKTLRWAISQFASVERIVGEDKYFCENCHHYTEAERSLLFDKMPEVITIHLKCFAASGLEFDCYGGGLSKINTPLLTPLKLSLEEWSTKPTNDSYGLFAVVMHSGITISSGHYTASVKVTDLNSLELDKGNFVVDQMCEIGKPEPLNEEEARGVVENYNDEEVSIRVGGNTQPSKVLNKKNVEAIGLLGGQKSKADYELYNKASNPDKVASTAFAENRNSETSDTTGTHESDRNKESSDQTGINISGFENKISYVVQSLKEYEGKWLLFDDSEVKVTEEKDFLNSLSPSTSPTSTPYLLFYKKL
Outline: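 USP1/UAF1 complex (1nM) preincubated with compound 15 min at room temperature, then Ub-Rho substrate (150nM final) added. Fluorescence read kinetically at 480/540 nm, 6 reads every 60 seconds. Buffer: 50mM HEPES pH 7.8, 0.5mM EDTA, 0.1 mg/ml BSA, 1mM TCEP, 0.01% Tween-20.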

[2] = biological target: Luciferin 4-monooxygenase (Photinus pyralis) (UniProt P08659); test: Biochemical firefly luciferase enzyme assay for NPC (AID 624030);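 also: purified P. pyralis luciferase at 10 nM with luciferin and ATP substrate; 0% = DMSO and -100% = full luciferase inhibition by PTC124 control; nearly all actives have a fitted effect of over 70% in size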
Luciferin 4-monooxygenase (Photinus pyralis), sequence (P08659 whole entry, looked up): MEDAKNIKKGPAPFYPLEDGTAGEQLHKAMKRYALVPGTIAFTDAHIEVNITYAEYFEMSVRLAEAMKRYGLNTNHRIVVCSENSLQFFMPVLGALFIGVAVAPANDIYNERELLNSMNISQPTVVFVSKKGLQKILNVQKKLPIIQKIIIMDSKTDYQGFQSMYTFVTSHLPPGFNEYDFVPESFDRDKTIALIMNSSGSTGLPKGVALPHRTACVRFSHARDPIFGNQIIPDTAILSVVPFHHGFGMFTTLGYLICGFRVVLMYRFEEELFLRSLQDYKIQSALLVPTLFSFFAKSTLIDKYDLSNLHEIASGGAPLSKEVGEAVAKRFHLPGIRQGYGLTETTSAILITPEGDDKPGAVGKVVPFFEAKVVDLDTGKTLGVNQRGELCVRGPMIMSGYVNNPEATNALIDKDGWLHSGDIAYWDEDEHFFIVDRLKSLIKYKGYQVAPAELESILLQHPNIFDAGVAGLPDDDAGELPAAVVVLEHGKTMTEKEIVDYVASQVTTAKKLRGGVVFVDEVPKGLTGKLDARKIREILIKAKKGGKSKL
Outline: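 Counter-screen for direct inhibition of the luciferase enzyme by approved-drug library compounds, run at 10 nM enzyme in 50 mM Tris acetate (final). Luminescence was read within 5 min of enzyme-buffer addition and normalized to PTC124 versus DMSO (0%).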

[3] = qHTS profiling for inhibitors of Plasmodium falciparum proliferation (AID 504749);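 also: 0% = DMSO vehicle and full inhibition = artemisinin control; nearly all actives have a fitted effect of over 60% in size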; conditions: P. falciparum in erythrocytes, SYBR Green DNA, 72 h, at 28.7 µM (top of the series)
Outline: (§1)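 Fluorescence of SYBR Green-bound parasite DNA, read at 485/535 nm, served as the growth measure. Infected erythrocytes were cultured with compound 72 h; artemisinin (0.29 uM) and DMSO wells defined the normalization range.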

[4] = system: CP192; test: as above; conditions: P. falciparum in erythrocytes, SYBR Green DNA, 72 h; series mostly up to 28.7 µM
Outline: as §1

[5] = system: CP201; test: as above; conditions: P. falciparum in erythrocytes, SYBR Green DNA, 72 h; series mostly up to 28.7 µM
Outline: as §1

[6] = system: CP315; test: as above; conditions: P. falciparum in erythrocytes, SYBR Green DNA, 72 h; series mostly up to 28.7 µM
Outline: as §1

[7] = system: CP325; test: as above; conditions: P. falciparum in erythrocytes, SYBR Green DNA, 72 h; series mostly up to 28.7 µM
Outline: as §1

[8] = system: FAB9; test: as above; conditions: P. falciparum in erythrocytes, SYBR Green DNA, 72 h; series mostly up to 28.7 µM
Outline: as §1

[9] = system: PC49; test: as above; conditions: P. falciparum in erythrocytes, SYBR Green DNA, 72 h; series mostly up to 28.7 µM
Outline: as §1

[10] = Inducers of the Endoplasmic Reticulum Stress Response (ERSR) in human glioma: Validation (AID 504836); also: 0% is about no effect
Outline: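 Stably transfected U87-MG human glioma cells carrying a GRP78-based luminescent sensor were seeded at 1000 cells/well, pin-dosed with compounds and incubated 16 h. Luciferase reagent was then added, and end-point luminescence was read after 10 min at room temperature.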

[11] = system: CP211; test: qHTS profiling for inhibitors of Plasmodium falciparum proliferation (AID 504749);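 also: 0% = DMSO vehicle and full inhibition = artemisinin control; nearly all actives have a fitted effect of over 60% in size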; conditions: P. falciparum in erythrocytes, SYBR Green DNA, 72 h; series mostly up to 28.7 µM
Outline: as §1

[12] = system: CP268; test: as above; conditions: P. falciparum in erythrocytes, SYBR Green DNA, 72 h; series mostly up to 28.7 µM
Outline: as §1

[13] = system: CP269; test: as above; conditions: P. falciparum in erythrocytes, SYBR Green DNA, 72 h; series mostly up to 28.7 µM
Outline: as §1

[14] = system: CP329; test: as above; conditions: P. falciparum in erythrocytes, SYBR Green DNA, 72 h; series mostly up to 28.7 µM
Outline: as §1

[15] = system: JCK; test: as above; conditions: P. falciparum in erythrocytes, SYBR Green DNA, 72 h; series mostly up to 28.7 µM
Outline: as §1

[16] = system: CP262; test: as above; conditions: P. falciparum in erythrocytes, SYBR Green DNA, 72 h; series mostly up to 28.7 µM
Outline: as §1

[17] = biological target: Cytochrome P450 3A4 (Homo sapiens) (UniProt P08684); test: qHTS Assay for Inhibitors and Substrates of Cytochrome P450 3A4 (AID 884); also: % is scaled to controls: 0 for no effect and ±100 for the full control effect; nearly all actives have a fitted effect of over 50% in size
Cytochrome P450 3A4 (Homo sapiens), sequence (P08684 whole entry, looked up): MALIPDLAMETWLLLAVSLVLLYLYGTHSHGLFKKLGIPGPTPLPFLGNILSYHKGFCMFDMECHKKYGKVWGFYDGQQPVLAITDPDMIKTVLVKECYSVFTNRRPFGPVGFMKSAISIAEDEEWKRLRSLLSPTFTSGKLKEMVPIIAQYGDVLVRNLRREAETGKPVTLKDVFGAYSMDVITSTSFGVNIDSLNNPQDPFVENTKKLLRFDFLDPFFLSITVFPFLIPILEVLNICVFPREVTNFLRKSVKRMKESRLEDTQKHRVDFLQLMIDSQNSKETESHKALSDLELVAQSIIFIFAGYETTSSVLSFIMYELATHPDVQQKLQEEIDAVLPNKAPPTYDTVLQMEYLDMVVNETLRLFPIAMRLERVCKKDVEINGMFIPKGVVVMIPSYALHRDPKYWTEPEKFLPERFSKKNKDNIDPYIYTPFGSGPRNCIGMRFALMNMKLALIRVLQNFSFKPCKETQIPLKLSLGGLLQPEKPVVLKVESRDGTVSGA
Outline: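 Luminescent readout of luciferin produced by CYP3A4 (20 nM) dealkylation of Luciferin-PPXE, 25 uM (its KM). NADPH-driven reaction ran 60 min at RT after 10 min compound preincubation; data scaled to 57 uM ketoconazole as 100% inhibition.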

[18] = Confirmation and Secondary Assay for Modulators of Hemoglobin Beta Chain Splicing at IVS2 654 locus (AID 910);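 also: per-well total GFP intensity by laser scanning cytometry after 2-day treatment; % of control where 0% means no effect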
Outline: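 HeLa cells stably carrying EGFP interrupted by mutant beta-globin IVS2-654 intron (CMV-driven) were treated with compound for 2 days at 37C; corrected splicing was scored as total peak GFP intensity per well (488 nm excitation, 500-520 nm emission).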

[19] = Confirmation and Secondary Assay for Modulators of Hemoglobin Beta Chain Splicing at IVS2 705 locus (AID 930);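 also: HeLa cells stably expressing the EGFP-705 splicing reporter; GFP fluorescence per well restored by corrected splicing of the IVS2-705 intron in EGFP; % of control where 0% means no effect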
Outline: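 HeLa EGFP-705 reporter; 500 cells/well, o/n 37C 5% CO2; cpd 2 d; 488 ex/500-520 em laser scan; total peak GFP intensity/well. Ref: 500 nM […] antisense PNA.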

CCN(CC)C(=O)N[C@@H]1C=C2c3cccc4[nH]cc(c34)C[C@H]2N(C)C1
inactive: Potency [1] | Potency [2] | activity, negative = inhibition ([3]; parasite line A) -22.6% | Potency [4] | Potency [5] | Potency [6] | Potency [7] | Potency [8] | Potency [9]

CN[C@@H](CC(C)C)C(=O)N[C@@H]1C(=O)N[C@H](CC(N)=O)C(=O)N[C@@H]2C(=O)N[C@H]3C(=O)N[C@H](C(=O)N[C@H](C(=O)O)c4cc(O)cc(O)c4-c4cc3ccc4O)[C@H](O)c3ccc(c(Cl)c3)Oc3cc2cc(c3O[C@H]2O[C@@H](CO)[C@@H](O)[C@@H](O)[C@@H]2O[C@@H]2C[C@](C)(N)[C@H](O)[C@H](C)O2)Oc2ccc(cc2Cl)[C@@H]1O
inactive: Potency [1]

O=C(CCCCCN1CCN(c2ccccc2-c2ccccc2)CC1)NC1CCCc2ccccc21 (stereo not given)
inactive: outcome [10]

C=CCc1cccc(C=NNC(=O)CN2CCN(Cc3ccccc3)CC2)c1O
inactive: outcome [10]

CC[C@@H](C)[C@H]1O[C@]2(CC[C@H]1C)C[C@@H]1C[C@@H](CC=C(C)[C@@H](O[C@H]3C[C@H](OC)[C@@H](O[C@H]4C[C@H](OC)[C@@H](O)[C@H](C)O4)[C@H](C)O3)[C@@H](C)C=CC=C3CO[C@@H]4[C@H](O)C(C)=C[C@@H](C(=O)O1)[C@]34O)O2
inactive: outcome [10]

O=C1CC2OCC=C3CN4CCC56c7ccccc7N1C5[C@H]2[C@H]3C[C@H]46 (stereo not given in full) (tested in a mixture with another compound)
inactive: Potency [1] | Potency [4] | Potency [5] | Potency [11] | Potency [12] | Potency [13] | Potency [6] | Potency [7] | Potency [14] | Potency [15]

Cc1cc2c(cc1Cl)N(C(=O)Nc1ccc(Oc3cccnc3C)nc1)CC2
inactive: outcome [10]

CC#CCOC(=O)c1c(C)nc2sc3c(c2c1N)CCC(O)C3 (stereo not given)
inactive: outcome [10]

CN(C)[C@@H](Cc1ccccc1)c1ccccc1
inactive: Potency [1] | Potency [2] | activity, negative = inhibition ([3]; parasite line A) 6.12% | activity, negative = inhibition ([3]; parasite line B) 4.62% | Potency [4] | Potency [5] | Potency [11] | Potency [16] | Potency [12] | Potency [13] | Potency [6] | Potency [7] | Potency [14] | Potency [8] | Potency [15] | Potency [9]

C#C[C@]1(O)CC[C@H]2[C@@H]3CCC4=CC(=O)CCC4(C)[C@H]3CCC21C (stereo not given in full)
inactive: Potency [2] | activity, negative = inhibition ([3]; parasite line A) -6.98% | activity, negative = inhibition ([3]; parasite line B) 2.88% | Potency [4] | Potency [5] | Potency [11] | Potency [16] | Potency [12] | Potency [13] | Potency [6] | Potency [7] | Potency [14] | Potency [8] | Potency [15] | Potency [9]

COc1ccccc1N1CCN(CCN(C(=O)c2ccc(I)cc2)c2ccccn2)CC1
inactive: outcome [10]

COC1=C(OC)C(=O)c2ccccc2C1=O
inactive: outcome [10]

NCCCCC(NC(CCc1ccccc1)C(=O)O)C(=O)N1CCCC1C(=O)O (stereo not given)
inactive: Potency [1]

Oc1ccc(/C=C/c2ccc(/C=C/c3ccc(O)cc3)c(Br)c2)cc1
inactive: outcome [10]

CCCCCCCC/C=C\CCCCCCCC(=O)NCCc1ccc(O)c(O)c1
inactive: outcome [10]

C=C1C(=O)O[C@@H]2[C@H]3O[C@]3(C)CCC=C(C)CC[C@@H]12
inactive: outcome [10]

CC(C)(C)c1cc(/C=C(\C#N)C(N)=S)cc(C(C)(C)C)c1O
inactive: outcome [10]

CCC(=O)OC1(c2ccccc2)CCN(C)CC1C (stereo not given)
inactive: Potency [1] | Potency [2] | activity, negative = inhibition ([3]; parasite line A) -1.38% | activity, negative = inhibition ([3]; parasite line B) 2.19% | Potency [4] | Potency [5] | Potency [11] | Potency [16] | Potency [12] | Potency [13] | Potency [6] | Potency [8] | Potency [15]

CC1CC[C@@]2(NC1)OC1CC3C4CC[C@@H]5CC(O)CC[C@@]5(C)C4CC[C@]3(C)C1C2C (stereo not given in full)
inactive: Potency [17] | Potency [18] | outcome [19] | Potency [2] | Potency [4] | Potency [5] | Potency [11] | Potency [16] | Potency [12] | Potency [13] | Potency [6] | Potency [7] | Potency [14] | Potency [8] | Potency [15] | Potency [9]

C=CC[C@]1(O)CCC2C3CCC4=CCCCC4C3CCC21C (stereo not given in full)
inactive: Potency [2] | activity, negative = inhibition ([3]; parasite line A) -16.3% | activity, negative = inhibition ([3]; parasite line B) -3.62% | Potency [4] | Potency [5] | Potency [11] | Potency [16] | Potency [12] | Potency [13] | Potency [6] | Potency [7] | Potency [14] | Potency [8] | Potency [15] | Potency [9]

COc1ccccc1N1CCN(CCCCNS(=O)(=O)c2cccc3c(N(C)C)cccc23)CC1
inactive: outcome [10]

CN(C)C1C(=O)C(C(N)=O)C(=O)C2(O)C(=O)C3C(=O)c4c(O)cccc4C(C)(O)C3C(O)C12 (stereo not given)
inactive: Potency [2] | Potency [4] | Potency [5] | Potency [11] | Potency [16] | Potency [14] | Potency [8] | Potency [15] | Potency [9]

C[N+]12CCC(CC1)[C@@H](OC(=O)C(O)(c1ccccc1)c1ccccc1)C2
inactive: Potency [1]

CC(C)(C)c1ccc(/C=C/C(=O)Nc2ccc3c(c2)OCCO3)cc1
inactive: outcome [10]

O=[N+]([O-])c1ccc2c(c1)S(=O)(=O)C=C2
inactive: outcome [10]
